Data from PubChem BioAssay AID2315 (National Center for Advancing Translational Sciences (NCATS), 2010).
Where “and” joins values, the source holds several entries; their conditions need not be identical. Equal values may be shown once. About 27,000 (9.3%) of roughly 290,000 compounds were called active. Rule as the data show it: active = inhibition mostly above about 28% (no sharp cut-off); inactive = mostly below about 43%. What follows is part of a selection rich in actives, with near analogues and random picks from the rest.

Experiment: A qHTS for Small Molecule Inhibitors of Shiga Toxin; as to inhibition: 0% is about no effect
Conditions: Vero cells, Shiga toxin protein synthesis inhibition reporter; at 38.7 µM, active compounds read high

Row | SMILES | inhibition
1 | CN(Cc1cccnc1)C(=O)c1cc(COc2ccc3ncccc3c2)on1 | 21.5% (inactive)
2 | O=C(COc1ccc(S(=O)(=O)Nc2cccc(C(F)(F)F)c2)cc1)N1CCOCC1 | -9.6% (inactive)
3 | COc1ccc(-c2csc(Nc3ccc(O)cc3)n2)cc1 | 92.3% (active)
4 | COc1ccc(N2C(=O)c3ccccc3NC2c2ccc(OC)c(CN3CCOCC3)c2)cc1 (stereo unspecified) | 64% (active)
5 | Cc1nn(C(C)C(=O)N2CCOCC2)c(=O)c2nn(-c3ccccc3)c(C)c12 (stereo unspecified) | -9.86% (inactive)
6 | O=C(Nc1ccc([N+](=O)[O-])cc1)C1CC12CCC2 (stereo unspecified) | 76.1% (active)
7 | COc1ccc(/C=C2\SC(=S)N(CCC(=O)Nc3ccccn3)C2=O)cc1OC | -13.3% (inactive)
8 | Cc1ccc(SCCC(=O)Nc2cc(C)on2)cc1 | -4.4% (inactive)
9 | COc1ccc(O)c(/C=N/N=C/c2cccc([N+](=O)[O-])c2)c1 | 1.13% (inactive)
10 | COCC1CCN(C(=O)C2CCC(=O)N(Cc3cccc(C(F)(F)F)c3)C2)CC1 (stereo unspecified) | 38.4% (active)
11 | O=C1CCCCN1CCCC(=O)N1CCCC(Nc2ccc(F)cc2)C1 (stereo unspecified) | 7.4% (inactive)
12 | OC(c1nnc(-c2ccccc2)o1)c1cccs1 (stereo unspecified) | 111% (active)
13 | Cc1ccc(NC2CCCN(C(=O)CCc3cn[nH]c3)C2)cc1C (stereo unspecified) | 9.62% (inactive)
14 | COc1cccc(-c2nc(S(=O)(=O)c3ccccc3)c(N3CCOCC3)o2)c1 | 20.2% (inactive)
15 | CC(C)(c1ccccc1)c1ccc(OCCN2CCCC2)cc1 | -9.76% (inactive)
16 | C[C@H](C(=O)CC(=O)OC(C)(C)C)[C@H](O)c1ccc(C(F)(F)F)cc1 | 1.74% (inactive)
17 | COc1ccc(C2CC(O)(c3ccccc3)Oc3cc(C)cc(C)c32)cc1 (stereo unspecified) | 17.1% (inactive)
18 | O=C(CN(c1cc(C(F)(F)F)ccc1Cl)S(=O)(=O)c1ccccc1)NCc1cccnc1 | -32% (inactive)
19 | CCC1(CC)NC(=O)N(Cc2nc3ccccc3s2)C1=O | 26.9% (active)
20 | COc1cc(/C=N\NC(=O)C2C(=O)NCC2c2ccccc2)cc(OC)c1O (stereo unspecified) | -11.2% (inactive)
21 | O=C(Cc1nn[nH]n1)NCCC1=CCCCC1 | -11.6% (inactive)
22 | COc1ccc(C2C3=C(OC(C)=O)c4ccccc4C3=Nc3c2c(=O)n(C)c(=O)n3C)cc1 (stereo unspecified) | -4.21% (inactive) and -6.55% (inactive)
23 | O=C(Nc1cccnc1)c1noc2c1CCCCC2 | 29% (active)
24 | COc1ccc(-c2nnc(SCC(=O)c3cccs3)o2)c(OC)c1 | 150% (active)

Row | SMILES | inhibition
25 | NC(=O)CC(NC(=O)Cc1ccc(Br)cc1)c1ccc(NC2CC3CCC2C3)c([N+](=O)[O-])c1 (stereo unspecified) | 60% (inactive)
26 | O=C(NCc1cccc(Cl)c1)C1CCC(=O)N(C2CC2)C1 (stereo unspecified) | 1.78% (inactive)
27 | CCOC(=O)N1CCN(C(=O)c2ccc3c(c2)N(Cc2ccc(C)cc2)CCS3)CC1 | -7.18% (inactive)
28 | O=C(CN(C(=O)CNC(=O)c1cccs1)c1cccc(F)c1)NC1CCCCC1 | -5.58% (inactive)
29 | Cc1cccc(CCNS(=O)(=O)c2ccc3c(c2)NC(=O)CO3)c1 | -6.16% (inactive)
30 | O=C(NC(=O)c1cc(OCC(F)(F)F)ccc1OCC(F)(F)F)Nc1ccccc1 | 27.7% (inactive)
31 | CC1=Nn2c(nnc2-c2ccccc2)SC1 | -3.08% (inactive)
32 | O=C(NCc1ccco1)/C(=C/c1ccco1)NC(=O)c1ccccc1 | -2.21% (inactive)
33 | Cc1ccc(Cn2ncc3c4sc(C)cc4n(C)c3c2=O)c(C)c1 | -2.93% (inactive)
34 | O=C1OC2(CCCCC2)CC2=C1C1O[C@](c3ccsc3)(Cc3ccccc31)O2 | inactive
35 | O=C(CN1CCCC1)Nc1sc2c(c1C(=O)Nc1ccccc1)CCCC2 | -10.4% (inactive)
36 | O=C(Nc1cccc(Br)c1)c1ccc2snnc2c1 | 64% (active)
37 | CC(C)c1c(C(=O)N/N=C/c2ccc(-c3ccccc3)cc2)nnn1-c1nonc1N | -5.37% (inactive)
38 | CC(C)c1nc2cc(C(=O)NC(C)c3cnn(C)c3)ccc2o1 (stereo unspecified) | 20.7% (inactive)
39 | COc1cccc(-c2cc(C(=O)N/N=C/c3ccc(OC)c(COC(C)=O)c3)c3ccccc3n2)c1 | 13.2% (inactive)
40 | COc1ccc(C(C(O)C(=O)c2c[nH]c3ccccc23)N2CCN(c3ccccc3)CC2)cc1 (stereo unspecified) | -5.67% (inactive)
41 | COc1ccc(S(=O)(=O)NCCCCOc2ccc(Cl)cc2)cc1 | -5.02% (inactive)
42 | O=C(Oc1ccc([N+](=O)[O-])cc1)c1ccc2ccccc2n1 | -35.6% (active)
43 | Cc1ccc(O)c(CNc2nc3ccccc3[nH]2)c1 | 30.6% (inactive)
44 | CN(C)c1ccc(-n2cccc2/C=C2/SC(=Nc3ccc(F)cc3)NC2=O)cc1 | -12.2% (inactive)
45 | CCCCSc1nnc(-c2ccc(NC(=O)CC)cc2)n1C | -10.7% (inactive)
46 | O=C(Nc1ccccc1F)c1ccc(Cn2cc(Br)cn2)cc1 | 71.1% (active)
47 | O=C(O)C(c1ccccc1)N1C(=O)/C(=C\c2ccc(-c3cccc(Cl)c3)o2)SC1=S (stereo unspecified) | -2.95% (inactive)
48 | COC(=O)c1sc2ncccc2c1OCc1ccc(Cl)cc1Cl | 6.72% (inactive)

Row | SMILES | inhibition
49 | Cc1nc2cc3c(cc2s1)OCO3 | 13.4% (inactive)
50 | CN(Cc1ccccc1)CC(O)COc1ccc(CNCc2cc3ccccc3s2)cc1 (stereo unspecified) | -3.31% (inactive)
51 | CC(=O)N(c1ccc2oc(=O)sc2c1)S(=O)(=O)c1ccc(C)cc1 | -13.9% (inactive)
52 | COc1cc2c(C(=O)O)c(C)n(C)c2c2ccccc12 | -4.47% (inactive)
53 | O=C(Nc1cccc(F)c1)NC1CCCc2ccccc21 (stereo unspecified) | -2.03% (inactive)
54 | CCCCCCn1cc(C(=O)O)c(=O)c2cc(F)c(N3CCCCC3)cc21 | 33.7% (inactive)
55 | CCOc1c(OC)cccc1C(=O)NCC1(c2ccccc2)CCCC1 | -6.29% (inactive)
56 | O=S(=O)(Nc1ccc2nc(-c3ccco3)[nH]c2c1)c1ccccc1 | 70.6% (active)
57 | COc1ccc(NC(=S)N2N=CCC2c2ccccc2)cc1 (stereo unspecified) | 88.7% (active)
58 | CC1(C)Oc2ccc3ccc(=O)oc3c2/C(=N/O)C1=O | -11.1% (inactive)
59 | CCCOc1ccc(Cn2ccnc2)cc1[N+](=O)[O-] | -8.54% (inactive)
60 | CN1CCNC(=O)C1CC(=O)NCCC1=CCCCC1 (stereo unspecified) | -5.56% (inactive)
61 | CN(Cc1ccccc1)C(=O)COc1ccccc1 | 60.6% (active)
62 | COc1ccc(C2NC(=O)C(=O)/C2=C(\O)c2ccc(Cl)cc2)cc1OC (stereo unspecified) | -18% (inactive)
63 | COC(=O)c1c(NC(=O)c2ccccc2F)sc2c1C(C(=O)OC)CC2 (stereo unspecified) | -16.3% (inactive)
64 | N=C1C(c2nc3ccccc3[nH]2)=C(O)CN1NC(=O)c1c[nH]c2ccccc12 | -8.44% (inactive)
65 | NC(=O)c1oc2ccccc2c1NC(=O)CS(=O)(=O)c1ccccc1 | 12.2% (inactive)
66 | O=C(O)C1CC=CCC1C(=O)Nc1ccccc1C(=O)N1CCN(c2ccccc2)CC1 (stereo unspecified) | -42.2% (inactive)
67 | CCOC(=O)/C(C#N)=C/c1ccc(N2CCN(Cc3ccccc3)CC2)cc1 | 32.9% (inactive)
68 | CC(C)(C)C(=O)OCc1nc(-c2ccc(O)c(O)c2)cs1 | 27.1% (inactive)
69 | c1ccc(-c2ccc(OCCN3CCOCC3)cc2)cc1 | 86.3% (active)
70 | CC(=O)Nc1ccc(NC(=O)c2ccc3c(c2)C(=O)N(c2ccccc2C)C3=O)cc1 | -4.3% (inactive)
71 | COc1ccccc1CNS(=O)(=O)c1ccc(C)cc1 | 11.5% (inactive)
72 | CCOC(=O)Nc1ccc(NC(=O)OCC)cc1 | 52.3% (active)

Row | SMILES | inhibition
73 | Cc1cccc(NC(=O)CSCC(=O)Nc2nnc(C3CC3)s2)c1 | 14.9% (inactive)
74 | CC(=O)N1CCc2c(sc(NC(=O)CCS(=O)(=O)c3ccccc3)c2C#N)C1 | 17.3% (inactive)
75 | COc1ccccc1Oc1nc(-c2cccnc2)nc2ccccc12 | 10.4% (inactive)
76 | O=C(Nc1ccc(C(=O)N2CCCCC2)cc1)c1cccc([N+](=O)[O-])c1 | 27.3% (inactive)
77 | CCC(C)N1C(=S)SC(C)(C)C1N(O)C(=O)NC1CCCCC1 (stereo unspecified) | -10.6% (inactive)
78 | Cc1ccc(Cn2c(C)nc3c(c2=O)c2nc4ccccc4nc2n3Cc2ccco2)cc1 | 12.7% (inactive)
79 | O=C(CC1NCCNC1=O)Nc1ccc(Oc2ccccc2)cc1 (stereo unspecified) | 61.1% (active)
80 | COc1ccc(/C=C(/NC(=O)c2ccc(C)cc2)c2nc3ccccc3[nH]2)cc1OC | -2.72% (inactive)
81 | COc1ccc(C(=O)NNC(=S)NC(=O)c2ccccc2)cc1 | 31.4% (inactive)
82 | Cc1ccccc1C(=O)NC(=S)Nc1ccc(N2CCN(C(=O)c3ccccc3)CC2)cc1 | -15.7% (inactive)
83 | COC(=O)c1ccc(COc2ccc(/C=C/C(=O)c3ccc(OC)c(CSCC(=O)O)c3)cc2OC)cc1 | 10.1% (inactive)
84 | CCc1ccccc1NC(=O)[C@@H]1CCC(=O)N1C1OC(=O)c2c1ccc(OC)c2OC (stereo partly specified) | -2.37% (inactive)
85 | COc1ccccc1-n1cnc2cc(NS(=O)(=O)c3ccccc3)ccc21 | 60.3% (active)
86 | COc1ccc([N+](=O)[O-])cc1NCC(=O)c1ccc(C)cc1 | 17.1% (inactive)
87 | COc1ccccc1CNC(=O)[C@@H]1CCCN1C(=O)[C@@H]1Cc2ccccc2CN1C(=O)OC(C)(C)C | -9.37% (inactive)
88 | COc1ccc(CN2CN(C3CCCC3)CSC2=S)cc1 | 17.5% (inactive)
89 | O=c1[nH]c(-c2cccs2)nc2ccccc12 | 32.8% (inactive)
90 | CCN(CC)C(=O)CSc1nc2ccccc2o1 | 67.4% (active)
91 | CCCNC(=O)CCn1nc(-c2ccccc2)c2ccccc2c1=O | -10.6% (inactive)
92 | CC(=O)NC(CC(=O)Nc1nccs1)c1ccccc1 (stereo unspecified) | 14.1% (inactive)
93 | O=C(CNC(=O)c1cccnc1)N/N=C/c1cc(Br)c(O)c(Br)c1 | -3.98% (inactive)
94 | C=CCn1c(=O)c(C(=O)Nc2ncccc2O)c(O)c2ccccc21 | 4.1% (inactive)
95 | O=C(c1c(F)cccc1F)N1CCN(S(=O)(=O)c2ccc3c(c2)OCCO3)CC1 | 2.06% (inactive)
96 | COc1ccc(NC(=O)c2cc(-c3cc(OC)c(OC)c(OC)c3)nc3ccccc23)c(OC)c1 | 15.1% (inactive)
